Assay outcomes as filed in PubChem.
GRK2 aptamer HTS: inhibitors of human GRK2 displacing RNA aptamer. P25098. bead flow cytometry, FAM-aptamer displacement from GRK2. inhibition of aptamer binding, % at 10 µM. 330,000 tested, 0.59% active;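 active means inhibition of aptamer binding above 40%, roughly 3 SD of noise, on plates passing a quality check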;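 further: median bead fluorescence of bound FAM aptamer so fluorescent compounds give negative values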
DSG3 Ab inh: inhibitors of pemphigus antibody binding to human desmoglein-3; P32926; DSG3-coupled beads, scFv-anti-DSG3-GFP binding, flow cytometry; hits give low values; binding (percent of control), % at 10 µM; 310,000 tested, 0.48% active; AID 588358;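 active means binding more than 3 SD below its plate's average and above zero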;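 further: hits lower antibody fragment binding to DSG3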
PKD1 kinase inh: PKD1 (human) kinase inhibition. 200,000 tested, 0.056% active. Q15139. PKD1 kinase fluorescence polarization assay. inhibition, % (test concentration not listed)
HDAC3 inh: blocks human histone deacetylase 3; 320,000 tested, 0.15% active; O15379; recombinant HDAC3, fluorogenic peptide/trypsin coupled, fluorescence; inhibition, % at 8.3 µM; in the data active means inhibition above about 26%, passing the limit was not always enough
VLA-4 inh: inhibition in a human VLA-4 binding assay; P13612; VLA-4 expressing cells, ligand binding flow cytometry; inhibition, % (about 7 µM as worked out from the volumes in the protocol); 330,000 tested, 0.2% active; AID 2557
LANA-H2B inh: blocks KSHV LANA binding to histone H2A/H2B; Q9QR71; cell-free LANA-H2A/H2B peptide, fluorescence polarization; inhibition, % (concentration not given with the values); 320,000 tested, 0.6% active; in the data active means inhibition mostly above about 10%, no sharp cut-off; inactive means mostly below about 6.7%
* = called active by the depositor; u = inconclusive; x = no result given; + = active, no number. Most compounds without a hit are left out; they make up all but 1.8% or so of the library. Unless noted, no stated cut-off is given here; in the data, active means inhibition above about 50%; inactive means the rest.

SMILES	GRK2 aptamer HTS	DSG3 Ab inh	PKD1 kinase inh	HDAC3 inh	VLA-4 inh	LANA-H2B inh
CC1CC(=O)NN=C1c1ccc(N(C)C)c([N+](=O)[O-])c1 (centres undefined)	0	104	-6	8	9	-2
O=C(OCCOc1ccccc1)c1cc(S(=O)(=O)N2CCOCC2)c(Cl)cc1Cl	x	101	x	x	x	x
CCOC(=O)c1c(S(=O)(=O)NCC(=O)NCc2ccccc2Cl)c(C)n(C)c1C	0	x	x	-2	17	1
CCOc1ccccc1NC(=O)NCCN1CCCCC1	0	116	x	-2	-9	15*
O=C(O)CCNC(=O)CCCn1nnc2ccccc2c1=O	0	104	x	-8	-1	92*
CCOc1ccc(N(CC(=O)Nc2cccc(Br)c2)S(C)(=O)=O)cc1	0	113	x	9	0	36*
O=C(CCNS(=O)(=O)c1ccc(Br)cc1)NC1CCCCC1	0	x	0	-7	6	-3
CC(/C=C/C=C/c1ccccc1)=N/NC(=O)CNc1ccccc1C	55*	128	-4	2	2	-3
Cn1c(=O)c2c(nc(NCCOc3ccc(F)cc3)n2C)n(C)c1=O	0	91*	-16	-10	15	-3
O=S(=O)(c1ccc(F)cc1)N(CCO)CC(O)Cn1c2ccccc2c2ccccc21 (centres undefined)	1	98	11	-4	42	-1
COc1ccc(-c2cc(C(=O)N3CCN(c4ncccn4)CC3)c3ccccc3n2)c(OC)c1	1	100	-19	x	18	-1
CN(C)N=C1c2cc(S(=O)(=O)N(C)C)ccc2-c2ccc(S(=O)(=O)N(C)C)cc21	1	100	x	u	24	2
COc1ccc(C(=O)n2cnc(N)n2)cc1	0	106	-17	71*	14	0
CCCC(=O)Oc1ccc(N(C(=O)CCC)S(=O)(=O)c2cccc([N+](=O)[O-])c2)cc1	0	102	13	50*	24	3
Cc1nc2c(C)cccn2c1/C(O)=C1\C(=O)C(=O)N(CCN(C)C)C1c1ccccc1 (centres undefined)	0	113	x	2	25	12*
O=C(CCSc1ccc(Cl)cc1)c1ccco1	0	97	x	-1	10	-1
Cc1nn(-c2ccccc2)c(C)c1-c1cc(C(=O)N/N=C/c2ccc(O)cc2)[nH]n1	4	58*	x	14	2	4
CSCCC(NS(=O)(=O)c1ccc(Cl)c(Cl)c1)C(=O)O (centres undefined)	0	100	8	4	26	17*
O=S(=O)(O)c1ccc(O)c2cc(Nc3ccccc3)ccc12	x	38*	x	x	x	x
COC(=O)c1cc(/C=C/c2ccccc2)[nH]n1	0	102	x	-4	-15	1
Nc1ccc2nc3c(=O)n(CCc4ccccc4)c(=O)[nH]c3nc2c1	3	92	x	-4	1	6
CCCOc1ccccc1/C=C(\C#N)C(=O)Nc1cccc(C)n1	2	116	x	9	6	-5
CC(C)(C)OC(=O)N(Cc1ccccc1)Cc1cccc(OCc2cccc(NC(=O)c3ccccc3)c2)c1	x	104	x	x	x	x
CCOC(=O)C(Cc1ccnc2ccccc12)=NO	x	115	x	x	x	x
Cc1ccc(C(=O)Nc2cccnc2)cc1Cl	0	123	x	-2	17	13
O=C(Cc1ccccc1)n1nc(-c2ccco2)nc1SCc1ccccc1	0	102	-7	6	-9	1
CC(C)C(C(=O)O)N1C(=O)/C(=C/c2cccn2C)SC1=S (centres undefined)	0	97	-2	33*	10	-16
C[N+](C)(C)c1ccc(/C=N/Nc2nc(Cl)c(C#N)c(Cl)c2Cl)cc1	0	104	-1	3	33	54*
Cc1nn(-c2ccccc2)c(C)c1/C=N/NC(=O)c1cc(-c2ccc(Br)s2)[nH]n1	4	84*	-11	-1	1	4
